# Measurements reported in the OligoGym collection.
# Key:
# Assay in all cases: pooled miR-30 sensor sort-seq; sequence = guide strand
# Conditions in all cases: shRNA
# IL13RA1 = biological target: IL13RA1
# IL12RB2 = biological target: IL12RB2
# IL16 = biological target: IL16
# IL10 = biological target: IL10
# IL7 = biological target: IL7
# IPO9 = biological target: IPO9
# ITFG1 = biological target: ITFG1
# JAM3 = biological target: JAM3
# KCND2 = biological target: KCND2
# KCNK6 = biological target: KCNK6
# KCNRG = biological target: KCNRG
# KHDRBS3 = biological target: KHDRBS3
# KIF25 = biological target: KIF25
# KLF14 = biological target: KLF14
# KLC3 = biological target: KLC3
# KLF15 = biological target: KLF15
# KIR2DL5B = biological target: KIR2DL5B
# KPRP = biological target: KPRP
# KRTAP10-10 = biological target: KRTAP10-10
# KRTAP10-2 = biological target: KRTAP10-2
# KRTAP13-2 = biological target: KRTAP13-2
# KRTAP13-1 = biological target: KRTAP13-1
# KRT86 = biological target: KRT86
# L1TD1 = biological target: L1TD1
# LARP1B = biological target: LARP1B
# Also: reference of the scale not given here.
sequence,measurement,setting,value
TTGCTTCTCATAGATGTCGTAC,sensor-assay potency score (higher = more potent),IL13RA1,-0.044
TAGTAGAGAGTATAGTTAGTGT,sensor-assay potency score (higher = more potent),IL13RA1,-0.663
TTCTGGAGCAACACCAACGAAG,sensor-assay potency score (higher = more potent),IL12RB2,-0.95
TTCATGAAGAATATCCTCCTAC,sensor-assay potency score (higher = more potent),IL16,0.448
TTTGACTCTTATTCTGACTGTG,sensor-assay potency score (higher = more potent),IL13RA1,0.568
TTTTCTATCAGCACTACAGAGT,sensor-assay potency score (higher = more potent),IL13RA1,-0.723
TAGGCTTCTATGTAGTTGATGA,sensor-assay potency score (higher = more potent),IL10,-0.258
TTTCTCCTGATGACAATCGTGA,sensor-assay potency score (higher = more potent),IL16,-0.801
TTGAATTTCATCACTATTGATA,sensor-assay potency score (higher = more potent),IL12RB2,-0.279
TTGCTCTTGTTTTCACAGGGAA,sensor-assay potency score (higher = more potent),IL10,-0.544
TTGCAGACAAACAAGGTTGTAC,sensor-assay potency score (higher = more potent),IL12RB2,0.163
ATCTCGGAGATCTCGAAGCATG,sensor-assay potency score (higher = more potent),IL10,-1.73
TTAACCATATTCCAGAGCCTGC,sensor-assay potency score (higher = more potent),IL12RB2,-1.49
TTTGCTTTAATCAACAGCCACG,sensor-assay potency score (higher = more potent),IL12RB2,-1.11
TTCCTTGTGACAATCACAGCTT,sensor-assay potency score (higher = more potent),IL16,0.571
TTTAACAACAAGTTGTCCAGCT,sensor-assay potency score (higher = more potent),IL10,0.786
TTCTACAGAAACATCACTGGCT,sensor-assay potency score (higher = more potent),IL16,0.755
TTTTGCTTTAATCAACAGCCAC,sensor-assay potency score (higher = more potent),IL12RB2,-1.02
TTGACCATTATTTGGACACTGT,sensor-assay potency score (higher = more potent),IL13RA1,0.157
ATAGACTACAATTTGAGCTGGC,sensor-assay potency score (higher = more potent),IL13RA1,0.897
TTCTAGTAATACAATATGCATT,sensor-assay potency score (higher = more potent),IL7,-1.23
TTGTATTTCGTACTACTGTTGT,sensor-assay potency score (higher = more potent),IPO9,-0.494
TTTAGGTCTGTCAGCTCCCAGT,sensor-assay potency score (higher = more potent),ITFG1,-0.933
TATTGCTGAAATCTTGTAGGAC,sensor-assay potency score (higher = more potent),ITFG1,0.541
TTATTGTTGATGAAGTAGCCAC,sensor-assay potency score (higher = more potent),JAM3,-0.389
TGAGTGTCTAGCTCTGTCCGAG,sensor-assay potency score (higher = more potent),JAM3,-0.68
TTGTTCGTCCACAAACTCGTGA,sensor-assay potency score (higher = more potent),KCND2,-0.0668
TTGTATACTACCTTGATGGCTT,sensor-assay potency score (higher = more potent),KCND2,0.674
TAGACTGTGACCAGCACCTTGT,sensor-assay potency score (higher = more potent),KCNK6,-0.385
TAGTCGGTGTGGGAGCTGGCAG,sensor-assay potency score (higher = more potent),KCNK6,-1.57
TATAGCATTCAGTTTTGTCTTC,sensor-assay potency score (higher = more potent),KCNRG,0.0468
TTTTATAGAAACATACCTGACT,sensor-assay potency score (higher = more potent),KCNRG,-0.489
TTCTATTTCTTGGTTCACCAGG,sensor-assay potency score (higher = more potent),KHDRBS3,-0.397
TAATTCCTAAGTCACTCTGTGG,sensor-assay potency score (higher = more potent),KIF25,-1.49
TATAGCTCTTTCCGCTGCCCGT,sensor-assay potency score (higher = more potent),KIF25,-1.1
TACTCGATCATATCTGGATGAT,sensor-assay potency score (higher = more potent),KLF14,-0.368
TTGATACTTGTTCTGTTTCAGG,sensor-assay potency score (higher = more potent),KLC3,-0.751
TTTGGTGTACATCTTGCTGCAG,sensor-assay potency score (higher = more potent),KLF15,0.126
ACAAGCAGTGGGTCACTCGGGT,sensor-assay potency score (higher = more potent),KIR2DL5B,-0.672
TAAACCTGTCAAAACAAGCTAG,sensor-assay potency score (higher = more potent),KLF15,-0.421
TTGTACAGACTGAAGATGGTAA,sensor-assay potency score (higher = more potent),KIR2DL5B,-0.188
TATATTTTTATGAAGGACCAAA,sensor-assay potency score (higher = more potent),KLF15,-0.999
TTCTTGTCGCAGTCGAGCCAGT,sensor-assay potency score (higher = more potent),KLF14,-1.02
TTCTGTTTCAGGTAGGCTGAGG,sensor-assay potency score (higher = more potent),KLC3,-0.432
TTGAGTGACATGGCTCTCTTCA,sensor-assay potency score (higher = more potent),KLC3,-0.297
TTGGTCAGGTGGTCGCTCCGGG,sensor-assay potency score (higher = more potent),KLF14,-0.324
TTGGTGTACATCTTGCTGCAGC,sensor-assay potency score (higher = more potent),KLF15,-0.584
TAAACTTCTTGTCGCAGTCGAG,sensor-assay potency score (higher = more potent),KLF14,-0.734
TGGATCTGCAGCAACACTGGGA,sensor-assay potency score (higher = more potent),KLF15,-0.384
TCGCAGTCGAGCCAGTCGCAGG,sensor-assay potency score (higher = more potent),KLF14,-1.84
TAGCACTAAAGTTCTGGCCTTG,sensor-assay potency score (higher = more potent),KLF15,-0.309
TTGAGGTGCGACGACTTGTAAT,sensor-assay potency score (higher = more potent),KLF14,-1.63
TATCTAGTTCTCTCACACCCAG,sensor-assay potency score (higher = more potent),KLF15,-0.809
TCTTTGTACAGCTCTTCCGCTT,sensor-assay potency score (higher = more potent),KLC3,-0.542
TCTCGCACACAGGACACTGGTA,sensor-assay potency score (higher = more potent),KLF15,-0.647
TAACATTGCCATGTCCCTCTGG,sensor-assay potency score (higher = more potent),KLF15,0.313
TTTGTCTGTGTGAAAACGCAGT,sensor-assay potency score (higher = more potent),KIR2DL5B,-0.271
TTCTTTGTACAGCTCTTCCGCT,sensor-assay potency score (higher = more potent),KLC3,-0.475
TTCTTTGTACTTGTTCTGGTCC,sensor-assay potency score (higher = more potent),KLC3,-0.164
ATAGGCTTTGGTGCAGCCCGGG,sensor-assay potency score (higher = more potent),KLF14,-0.764
TATTTTATGTGGATGGACCTAT,sensor-assay potency score (higher = more potent),KLF15,0.313
TTGTACTTGTTCTGGTCCCGGT,sensor-assay potency score (higher = more potent),KLC3,-0.388
AACTACTTGAAGAGTTTCCTGT,sensor-assay potency score (higher = more potent),KIR2DL5B,0.126
AAACTTCTTGTCGCAGTCGAGC,sensor-assay potency score (higher = more potent),KLF14,-1.65
ATATCTGGATGATAGGTTGGGT,sensor-assay potency score (higher = more potent),KLF14,-0.162
AAACTCTTCAATCTCCTCCAGG,sensor-assay potency score (higher = more potent),KLF15,-0.475
TTTGTACTTGTTCTGGTCCCGG,sensor-assay potency score (higher = more potent),KLC3,-0.559
TTAAATTTCAAATTTACACAAA,sensor-assay potency score (higher = more potent),KLF15,-0.919
TTGTAATAGGCTTTGGTGCAGC,sensor-assay potency score (higher = more potent),KLF14,-0.333
TTTCTTTGTACAGCTCTTCCGC,sensor-assay potency score (higher = more potent),KLC3,-0.28
TTGTACAGCTCTTCCGCTTGTT,sensor-assay potency score (higher = more potent),KLC3,0.24
ATCTTGGAGAGTGAGCTGCTGC,sensor-assay potency score (higher = more potent),KLC3,-1.26
TATCTGGATGATAGGTTGGGTG,sensor-assay potency score (higher = more potent),KLF14,-1.33
TTGGAGAGTGAGCTGCTGCGGC,sensor-assay potency score (higher = more potent),KLC3,-0.586
TAGGCTTTGGTGCAGCCCGGGA,sensor-assay potency score (higher = more potent),KLF14,-1.12
TAGACTGGCACTTCACCTGTGT,sensor-assay potency score (higher = more potent),KPRP,0.425
TAGTTGTTGCAGGTAGCCCTTG,sensor-assay potency score (higher = more potent),KPRP,-0.668
TAGACTGCTGGTAGCATGGGGT,sensor-assay potency score (higher = more potent),KRTAP10-10,-0.566
TAGCATGGGGTTGTGCAGGAGC,sensor-assay potency score (higher = more potent),KRTAP10-10,-0.83
ACACAGCAGATGGACTTGCAGC,sensor-assay potency score (higher = more potent),KRTAP10-2,-1.45
TGGGCAGTCGACTACCCGCCAA,sensor-assay potency score (higher = more potent),KRTAP10-10,-1.3
TTAGTTCTGCAGAACTTGGGTC,sensor-assay potency score (higher = more potent),KRTAP10-10,0.494
AGCATGAAGAGGATGACTCAGA,sensor-assay potency score (higher = more potent),KRTAP10-2,-1.89
AAGACTCGGAGCAGGTAGGCAC,sensor-assay potency score (higher = more potent),KRTAP10-10,-0.677
ACAGCTTCCATAACCCAGGGAT,sensor-assay potency score (higher = more potent),KRTAP13-2,-0.532
TTGTTACAGACGGGCACGCAGC,sensor-assay potency score (higher = more potent),KRTAP10-10,-1.52
TGCAGGAGCTGGTGTAGCCTGA,sensor-assay potency score (higher = more potent),KRTAP10-10,-0.876
TAGCGCAGGTAGTCACCACAGG,sensor-assay potency score (higher = more potent),KRTAP13-2,-0.777
TAGAATAAGAGGCTAATTCTTT,sensor-assay potency score (higher = more potent),KRTAP13-1,-0.634
TAGGCACGAAGCACACAGGCTT,sensor-assay potency score (higher = more potent),KRTAP10-10,0.129
TGGCCTGAGGAAAAGCTGCAGG,sensor-assay potency score (higher = more potent),KRTAP10-2,-1.08
AAGCACACAGGCTTGTTACAGA,sensor-assay potency score (higher = more potent),KRTAP10-10,-0.517
TAGGAAAAGCCACAGGAGGAGG,sensor-assay potency score (higher = more potent),KRTAP13-1,-1.49
TAGAGACCCAGAGTAAGTCGTC,sensor-assay potency score (higher = more potent),KRTAP13-2,0.623
TACACAGCAGATGGACTTGCAG,sensor-assay potency score (higher = more potent),KRTAP10-2,-0.914
TTGCAGCAGACGGACACACAGC,sensor-assay potency score (higher = more potent),KRTAP10-2,-1.17
TAACCCAGGGATCTGAAGCCAC,sensor-assay potency score (higher = more potent),KRTAP13-1,-0.898
TAGCAGACGGACTTAGAGCAGA,sensor-assay potency score (higher = more potent),KRTAP10-10,-0.81
ACATAGGATGTCTGGCAGCTGG,sensor-assay potency score (higher = more potent),KRTAP13-1,-1.73
TAGGCTGGTCTGTAACAAGGAG,sensor-assay potency score (higher = more potent),KRTAP13-2,-0.634
TCCACATAGGATGTCTGGCAGC,sensor-assay potency score (higher = more potent),KRTAP13-1,-1.92
TGGTCTGTAGCAAGAAGACTGG,sensor-assay potency score (higher = more potent),KRTAP13-1,-0.92
AACAGGTACACAGCAGATGGAC,sensor-assay potency score (higher = more potent),KRTAP10-2,-1.3
AAGAGGATGACTCAGAGCAGGT,sensor-assay potency score (higher = more potent),KRTAP10-2,-1.29
TAGCAAGAAGACTGGCAGCTCC,sensor-assay potency score (higher = more potent),KRTAP13-1,-0.434
TAGACTGCTGGCAGCACGGAGA,sensor-assay potency score (higher = more potent),KRTAP10-2,-0.939
TCTGTAGCAAGAAGACTGGCAG,sensor-assay potency score (higher = more potent),KRTAP13-1,0.163
TCCAGCTCGGCCAACTTGCAGC,sensor-assay potency score (higher = more potent),KRT86,-1.89
AGCAGGACTGCTGACACGGGGA,sensor-assay potency score (higher = more potent),KRTAP10-2,-1.24
TGGGCACGCAGCACACAGCTTT,sensor-assay potency score (higher = more potent),KRTAP10-2,-1.18
TGGTAGCATGGGGTTGTGCAGG,sensor-assay potency score (higher = more potent),KRTAP10-10,-1.66
TAGACCTGGTTGCTGGGGTAGG,sensor-assay potency score (higher = more potent),KRTAP13-1,-1.13
TCCAACGCCATAGCCCAGGGAA,sensor-assay potency score (higher = more potent),KRTAP13-1,-1.31
TTGGTGCAGGCGCTGGAGCAGA,sensor-assay potency score (higher = more potent),KRTAP10-2,-1.45
CAGCACACAGCTTTGCAGCAGA,sensor-assay potency score (higher = more potent),KRTAP10-2,-2.3
TTACAGACGGGCACGCAGCAGA,sensor-assay potency score (higher = more potent),KRTAP10-10,-0.719
TTGGTCTGTAGCAAGAAGACTG,sensor-assay potency score (higher = more potent),KRTAP13-1,-0.458
TATTTCTCCAGCTCTATGCTTT,sensor-assay potency score (higher = more potent),L1TD1,-0.459
TATCTCGCTTCCAACTTCGTGT,sensor-assay potency score (higher = more potent),LARP1B,-0.146
TAGTAATACATCATACTGGTAT,sensor-assay potency score (higher = more potent),LARP1B,-0.0186
